The text below walks through data of PubChem BioAssay (NCI).

Values joined by “and” are separate entries in the source; they are usually repeats but may differ in a detail not shown here. Equal entries are not always repeated. Compounds without any hit were thinned out: in the full panel of roughly 83,000, 20% have a hit.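 Compound tested at a single concentration for 48 hours in 96-well plates; a percent growth value below 10 was scored as active.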 Unmarked numbers belong to inactive results. Active and inactive are the calls of the source.

In this test the test system is HL-60(TB) leukemia. As to the kind of experiment: NCI-60 one-dose screen, 48 h (100 = growth as untreated, 0 = no growth, -100 = all killed). The conditions noted are these: 10 µM unless noted.
Regarding `COc1ccc(-c2ccc3cnc4sc(-c5ccc(OC)cc5)nc4c3n2)cc1`, the growth was 95.3%.
On to `Cc1n[nH]c(C)c1N=Nc1cccc2c1C(=O)c1ccccc1C2=O`, for which the growth was 96.3%.
Turning to `O=C(O)c1cn(-c2ccccc2)nc1-c1ccc(O)cc1`, the growth was 95.7%.
The value for `Cc1c(C2=NNC(c3ccc4c(c3)OCO4)C2)[n+]([O-])c2ccccc2[n+]1[O-]` (stereo not given) was 90.5%; that for `Cc1ccc(CNc2ccc(Cl)cc2NCc2ccc(C)c(O)c2)cc1O` was 8.41% (active); that for `COC(=O)/C(CCC=C(C)C)=C1\[C@@H](OC(C)=O)C[C@@]2(C)[C@H]1C[C@@H](O)[C@H]1[C@@]3(C)CC[C@H](NCCN)[C@@H](C)[C@@H]3CC[C@@]12C` was -47.4% (active).
In the case of `CCCCCCCCCCCCCCCC(=O)N1CCN(C)CC1` it was 47.3%; in that of `CC[C@@H](C)/C=C(C)/C=C/C(O)=C1\C(=O)N[C@@H](Cc2ccc(OC(=O)[C@@](OC)(c3ccccc3)C(F)(F)F)cc2)C1=O`, 8.34% (active); in that of `CCOP(=O)(OCC)c1nc(-c2ccccc2)oc1NCc1cccnc1`, 102%.
Regarding `Cc1ccn2cc(Cc3cc(=O)oc4c3ccc3ccccc34)c(=O)nc2c1`, the growth was 86.1%.
On to `CCCCCCCCCCCCCCCCCCOc1cccc(CCOP(=O)(O)OCC[N+](C)(C)C)c1`, for which the growth was 73.4%.
Regarding `NC(=S)N/N=C1\CCCC(C(F)(F)F)C1` (stereo not given), the growth was 89%.
In the case of `Cc1cc(-c2ccccc2)c(C)n1Cc1ccc(Cl)cc1` it was -27.2% (active); in that of `Nc1ncnc2c1c(-c1ccc(Oc3ccccc3)cc1)nn2C[C@H]1SSC[C@@H]1O`, -22.5% (active); in that of `CC1=CC(C)(C)NC(=S)N1c1ccc(Cl)cc1`, 94.7% and 97.6%.
The value for `Cc1nn(-c2nc3ccccc3[nH]2)c2c1C(c1ccc(OCc3ccc(F)cc3)cc1)CC(=O)N2` (stereo not given) was 75.8%; that for `Cc1ccc2c(ccc3c[n+]4c5ccccc5ccc4n32)c1` was 2.59% (active).
Turning to `S=C(NCc1ccc2c(c1)OCO2)N1CCN(c2ncnc3c2oc2ccccc23)CC1`, the growth was 19.7%.
For `COc1cc(-c2nc3cc(Cl)c(Cl)cc3[nH]2)ccc1OCC(=O)NN`, the growth was 82%.
Turning to `COc1cc(/C=C2/C=C(c3ccccc3)N(CCc3ccc(S(N)(=O)=O)cc3)C2=O)cc(OC)c1OC`, the growth is 86.7%.
In the case of `N#Cc1c(N)nc2c(nnn2-c2cccc(C(F)(F)F)c2)c1N`, the growth was 95.2%.
For `c1ccc2c(c1)CCN(NCCN1CCCC1)C2`, the growth is 96.9%.
As to `CC(=O)Nc1nc(C)c(C(=O)NNC=O)s1`, the growth was 104%.
Take `O=C(CN1CCCCC1)Nc1nc(-c2cc3ccccc3oc2=O)cs1`: the growth was 93.8%.
In the case of `COCCn1cc(-c2nc(-c3cccnc3)cs2)c2cc(F)ccc21` it was 93.4%; in that of `COc1c(B(O)O)cccc1-c1nc2c(F)cc3[nH]ncc3c2c2c1CCCC2`, -28.3% (active); in that of `N#Cc1c(-c2ccc(Cl)cc2)nc(NN=Cc2cccc(O)c2)nc1N1CCOCC1`, 66.6%.
Regarding `CCOc1ccc2nc(-c3cccc(OCC(=O)NC(C)C)c3)nc(Nc3ccc(-c4cn[nH]c4)cc3)c2c1`, the growth was 2.3% (active).
In the case of `C=C(C)[C@@H]1CCC=C2CC[C@]3(C)[C@H](CC[C@@H]4[C@@]5(C)CCCNC(C)(C)[C@@H]5CC[C@]43C)[C@H]21`, the growth is 27.7%.
Regarding `O=C1/C(=C/c2ccccc2[N+](=O)[O-])Cc2ccccc21`, the growth is 31.7% and 63.7%.
As for `Cc1cc(C(=O)O)c(C)cc1C(=O)O`, the growth was 113%.
Take `CCOC(=O)c1cc(C)[nH]c(=O)c1C#N`: the growth was 121%.
Regarding `COc1ccc(-c2cc(NC(=O)Nc3ccc(O)cc3)no2)cc1`, the growth was 26.4%.
Consider `O=C(/C=C/c1ccc[nH]1)c1ccc(-n2ccc(C(F)(F)F)n2)cc1`, for which the growth is -18.4% (active).
On to `O=C1c2cccc3cccc(c23)C(=O)N1N1C(=O)c2cccc3c(N4CCOCC4)ccc(c23)C1=O`, for which the growth was 125%.
Take `Nc1nc2ccccc2c2c1S(=O)(=O)c1ccc(Cl)cc1C2=O`: the growth is -24.2% (active).
The value for `Cn1c2ccccc2c2nn(C(=O)c3ccccc3)c(=O)nc21` was 110%.
Regarding `O=C1C(=O)N(CCCCn2cc(CO)nn2)c2ccccc21`, the growth is 91.9%.
`CCN1CCN(Cc2cn(CC(=O)Nc3ccc4c(ccn4Cc4ccccc4)c3)nn2)CC1`: the growth was 95.5%.
With `c1ccc2c(c1)cnc1ccccc12`, the growth was 94.9%.
